{"source": "PubChem BioAssay (NCI)", "note": "About 83,000 compounds went through this panel and 20% of them were active in at least one assay; those are over-represented in the sample as a whole.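 In brief: 96-well plates, 48 h treatment, single concentration, percent growth endpoint.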 Calls of active or inactive are those of the source."}
{"tested_on": "SK-MEL-2 melanoma", "experiment": "NCI-60 one-dose screen, 48 h (100 = growth as untreated, 0 = no growth, -100 = all killed)", "details": "10 µM unless noted", "description": "Growth inhibition of the SK-MEL-2 human tumor cell line is measured as a screen for anti-cancer activity. Cells are grown in 96 well plates and exposed to the test compound for 48 hours. Compounds are tested at a single concentration, which is 10^-5 M for most compounds. The reported endpoint is percent growth (GI% or GIPRCNT), where numbers from 0 - 100% represent growth inhibition, and numbers from -100% - 0 represent cell death. For example, a value of 40 represents 60% growth inhibition. A value of 0 means no net growth occurred over the course of the experiment. A value of -40 indicates 40% of cells at the beginning of the experiment died by the end of the experiment. A value of -100 means all cells are dead at the end of the experiment.\nNCI-60 Human Tumor Cell Lines Screen was performed using the standard one-dose NCI protocol, which is described in more detail at https://dtp.cancer.gov/discovery_development/nci-60/default.htm.\nCompounds with GIPRCNT values below 10 were considered active. Activity score was based on GIPRCNT using the following formula: […]\nScore is 0 for GIPRCNT values of 100 or above, 50 for GIPRCNT values of 0, and 100 for GIPRCNT values of -100."}
{"smiles": "c1ccc2[nH]c(-c3ccc(-c4nccc5c4[nH]c4ccccc45)cc3)nc2c1", "growth": "47.3% (inactive)"}
{"smiles": "COc1cccc(-c2nn(-c3ccccc3)cc2-c2ccnc(-c3cccnc3)c2)c1", "growth": "87.4% (inactive)"}
{"smiles": "COc1ccc(-c2nc(SCCC(C)C)nc(N/N=C(/C)c3ccc(N)cc3)c2C#N)cc1", "growth": "109% (inactive)"}
{"smiles": "O=C(Nc1ncc(Cc2ccccc2)s1)c1ccc2c(c1)OCCO2", "growth": "34.5% (inactive)"}
{"smiles": "O=C1C(c2c(O)[nH]c3ncccc23)=Nc2ccccc21", "growth": "43.4% (inactive)"}
{"smiles": "C/C(=N\\NC(=O)c1ccc(C(C)(C)C)cc1)c1ccc(O)cc1O", "growth": "42.8% (inactive)"}
{"smiles": "CN(C)C(=O)OCc1ccc2c(Cl)cc(Cl)c(O)c2n1", "growth": "50.1% (inactive)"}
{"smiles": "C=C(CNCCO)[C@@H]1CC[C@]2(CO)CC[C@]3(C)[C@H](CC[C@@H]4[C@@]5(C)CCC(NCCO)C(C)(C)[C@@H]5CC[C@]43C)[C@@H]12", "note": "(stereo not given in full)", "growth": "96.1% (inactive)"}
{"smiles": "Cc1oc2ccc(O)c(CN3CCCCCC3)c2c1C(=O)Nc1ccc(C(F)(F)F)cc1", "growth": "78.4% (inactive)"}
{"smiles": "N#C/C(=N\\Nc1ccccc1)C(=O)Nc1cc(-c2ccccc2)nn1-c1ccccc1", "growth": "22.6% (inactive)"}
{"smiles": "CN1CCN(Cn2nc(-c3cc(Cl)cc(Cl)c3Cl)oc2=S)CC1", "growth": "95.3% (inactive)"}
{"smiles": "COC(=O)c1c(C)nc(C)c2c1C(=O)C(Br)=C(NCCCCO)C2=O", "growth": "64.7% (inactive)"}
{"smiles": "CCCC[N+]1(C)CCN=C1Cc1ccccc1", "note": "(stereo not given)", "growth": "103% (inactive)"}
{"smiles": "CCN1CCN(c2nc(NNC(=O)c3ccc(OC)cc3)nc(N3CCN(C(c4ccccc4)c4ccccc4)CC3)n2)CC1", "growth": "78% (inactive)"}
{"smiles": "Cc1c(N2CCCCC2)[nH]c2ccccc12", "growth": "119% (inactive)"}
{"smiles": "N#C/C(=C/C=C/c1ccccc1)S(=O)c1ccccc1", "note": "(stereo not given)", "growth": "-15.9% (active)"}
{"smiles": "N=C(N)c1ccc(-c2ccc(-c3ccccc3)s2)nc1", "growth": "104% (inactive)"}
{"smiles": "C=C(CNCCc1ccc(O)cc1)[C@@H]1CC[C@]2(CO)CC[C@]3(C)[C@H](CC[C@@H]4[C@@]5(C)CCC(N)C(C)(C)[C@@H]5CC[C@]43C)[C@@H]12", "note": "(stereo not given in full)", "growth": "-81.4% (active)"}
{"smiles": "CN1CCN(Cc2ccc(NC(=O)c3cncc(C#Cc4c(N)ncc5c(F)cccc45)c3)cc2C(F)(F)F)CC1", "growth": "-65.4% (active)"}
{"smiles": "N#CC1=C(N)Oc2c(ccc3ccccc23)C1c1cc2ccccc2n2nnnc12", "note": "(stereo not given)", "growth": "12% (inactive)"}
{"smiles": "O=c1ccc2c(ccc3ncccc32)o1", "growth": "112% (inactive)"}
{"smiles": "O=S(=O)(c1ccc(NCSc2nc3ccccc3s2)cc1)c1ccc(NCSc2nc3ccccc3s2)cc1", "growth": "78.8% (inactive)"}
{"smiles": "O=C1NC(=O)C(=Cc2cc(-c3ccc(Cl)cc3)n(-c3ccccc3)n2)C(=O)N1", "growth": "106% (inactive)"}
{"smiles": "O=C(Nc1ncc(Cc2cc(C(F)(F)F)ccc2Cl)s1)C(=S)N1CCOCC1", "growth": "104% (inactive)"}
{"smiles": "Cc1cccc(C)c1NC(=O)Nc1ccccc1", "growth": "29% (inactive)"}
{"smiles": "C=C(c1ccc(OC)c(/C=C/C(=O)c2cc(OC)c(OC)c(OC)c2)c1)c1cc(OC)c(OC)c(OC)c1", "growth": "3.16% (active)"}
{"smiles": "Nc1n[nH]c2cccc(C#Cc3cccc(C(=O)Nc4ccc(Cl)c(C(F)(F)F)c4)c3)c12", "growth": "39.2% (inactive)"}
{"smiles": "Cc1c2ccncc2c(C)c2c1c1ccccc1n2CCCCCC(=O)O", "growth": "92.4% (inactive)"}
{"smiles": "C=C(c1ccc(C(=O)O)c(F)c1)c1cc2c(cc1C)C(C)(C)C=CC2(C)C", "growth": "87.1% (inactive)"}
{"smiles": "CN(C)CCCN(CCC1CCCCC1)CCC1CCCCC1", "growth": "61.4% (inactive)"}
{"smiles": "CN(C)CCOc1nc2c3cc([N+](=O)[O-])ccc3nn2c2ccccc12", "growth": "91.6% (inactive)"}
{"smiles": "COc1cccc(C2C(C#N)=C(N)Oc3c2ccc2ccccc32)c1", "note": "(stereo not given)", "growth": "40% (inactive)"}
{"smiles": "COc1ccc(-c2ccc(-c3ccc(C(=N)N)nc3)s2)cc1", "growth": "88.3% (inactive)"}
{"smiles": "CC(C)=CCC[C@](C)(O)C1CC[C@]2(C)[C@@H]1CC[C@@H]1[C@@]3(C)CC/C(=N\\OCCC#N)C(C)(C)[C@@H]3CC[C@]12C", "note": "(stereo not given in full)", "growth": "100% (inactive)"}
{"smiles": "COC(=O)c1c(C)nc(C)c2c1C(=O)C(Br)=C(NCCN1CCOCC1)C2=O", "growth": "99.4% (inactive)"}
{"smiles": "CCCN1C2CCC1/C(=C\\c1ccc(OC)cc1)C(=O)/C2=C/c1ccc(OC)cc1", "growth": "72.5% (inactive)"}
{"smiles": "COc1cc(OCc2cccc(-c3ccc4c(c3)OCCO4)c2C)cc(OC)c1C=O", "growth": "58.3% (inactive)"}
{"smiles": "CC(=O)OCC(=O)O[C@@H]1C[C@]2(C(C)C)O[C@@]1(C)[C@@H]1CC[C@@H](C)[C@H]1[C@@H]2OC(=O)/C=C/c1ccccc1", "growth": "90.9% (inactive)"}
{"smiles": "c1ccc(-c2cn3nc(-c4c[nH]c5ccccc45)sc3n2)cc1", "growth": "94.4% (inactive)"}
{"smiles": "COc1ccccc1-c1nc2ccc3[nH]ncc3c2c2c1CCCC2", "growth": "99% (inactive)"}
